This note sets out measurements from PubChem BioAssay (NCI).

Some test systems named below: RPMI-8226 leukemia; OVCAR-8 ovarian; OVCAR-4 ovarian; SK-OV-3 ovarian; IGROV1 ovarian; OVCAR-3 ovarian; HS 578T breast; NCI/ADR-RES ovarian; T-47D breast; MDA-MB-435 melanoma; SW-620 colon; MCF7 breast; HCT-116 colon; HCC-2998 colon; KM12 colon; BT-549 breast; OVCAR-5 ovarian.
Common to all, as to assay: NCI-60 one-dose screen, 48 h (100 = growth as untreated, 0 = no growth, -100 = all killed)
Holding throughout (settings): 10 µM unless noted

Values joined by “and” are separate entries in the source; they are usually repeats but may differ in a detail not shown here. Equal values may be shown once. The panel holds about 83,000 compounds, 20% with a hit somewhere; the sample as a whole holds those more often.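 Results are percent growth after 48 hours of single-concentration exposure. 100 means growth as in untreated cells, lower positive values show inhibition; negative values down to -100 show cell death.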 Some structures have more than one record in an assay (separate samples or runs), and their calls can disagree. Active and inactive are the calls of the source. How the source made its calls: active means growth percent below 10; inactive means the rest.

Take `O=S1(=O)CC(Br)C(Br)C1` (stereo not given): the growth with RPMI-8226 leukemia was 85.5% (inactive) and 82.5% (inactive); in the test on OVCAR-8 ovarian, 62.7% (inactive) and 88.9% (inactive); with OVCAR-4 ovarian, 63.1% (inactive) and 96% (inactive); in the test with SK-OV-3 ovarian it was 105% (inactive) and 110% (inactive); with IGROV1 ovarian it was 90.1% (inactive) and 59% (inactive); with OVCAR-3 ovarian it was 50.3% (inactive) and 75.7% (inactive). The growth in the test with HS 578T breast was 91.4% (inactive) and 89.7% (inactive); in the test on NCI/ADR-RES ovarian, 68.5% (inactive) and 110% (inactive); with T-47D breast, 34.5% (inactive) and 63% (inactive); in the test on MDA-MB-435 melanoma, 80.5% (inactive) and 95.1% (inactive); in the test with SW-620 colon it was 32.1% (inactive) and 29.8% (inactive); in the test on MCF7 breast, 56.9% (inactive) and 63.7% (inactive). The growth is 18.2% (inactive) and 66.8% (inactive) in the test with HCT-116 colon; 102% (inactive) and 117% (inactive) in the test on HCC-2998 colon; 105% (inactive) and 116% (inactive) with KM12 colon.

For the compound `CC(/C=N/N1C(=O)c2ccccc2C1=O)c1ccccc1` (stereo not given), the growth with RPMI-8226 leukemia is 97.9% (inactive); with OVCAR-8 ovarian, 101% (inactive); in the test with SK-OV-3 ovarian it was 108% (inactive); in the test with IGROV1 ovarian it was 98.6% (inactive); with OVCAR-3 ovarian it was 113% (inactive); with NCI/ADR-RES ovarian it was 113% (inactive). In addition, the growth in the test on T-47D breast was 98.7% (inactive); with BT-549 breast, 113% (inactive); in the test with MDA-MB-435 melanoma, 91.6% (inactive); in the test with SW-620 colon it was 106% (inactive); with MCF7 breast, 97.5% (inactive); in the test with HCT-116 colon it was 108% (inactive). Moreover, the values for the growth with HCC-2998 colon and with KM12 colon were 106% (inactive) and 113% (inactive), respectively.

Turning to `CCCCC1C(=O)N(c2ccc(S(=O)(=O)Nc3ccccn3)cc2)N(c2ccc(O)c(C(=O)O)c2)C1=O` (stereo not given), the growth in the test on MCF7 breast was 121% [100 µM] (inactive) and 87.3% [100 µM] (inactive).

In the case of `c1ccc(NCc2ccc3c(c2)OCO3)cc1`, the growth was 98.1% (inactive) in the test with OVCAR-8 ovarian; 110% (inactive) and 98% (inactive) in the test with OVCAR-5 ovarian; 92.4% (inactive) and 99.3% (inactive) in the test on SK-OV-3 ovarian; 103% (inactive) and 105% (inactive) in the test on OVCAR-3 ovarian; 109% (inactive) and 104% (inactive) with HS 578T breast; 106% (inactive) and 105% (inactive) in the test with NCI/ADR-RES ovarian. Moreover, the growth in the test on T-47D breast is 94.3% (inactive) and 110% (inactive); in the test with BT-549 breast it was 99.4% (inactive) and 85.2% (inactive); in the test with MDA-MB-435 melanoma, 111% (inactive) and 98.2% (inactive); in the test on SW-620 colon it was 102% (inactive) and 101% (inactive); in the test with MCF7 breast, 99.7% (inactive) and 102% (inactive); with HCT-116 colon, 103% (inactive) and 98.3% (inactive). In addition, the growth in the test with HCC-2998 colon is 102% (inactive) and 112% (inactive); in the test on KM12 colon, 103% (inactive) and 102% (inactive).

For `OC1CCC(Oc2cccc3cnc(Nc4ccc5nc[nH]c5c4)nc23)CC1` (stereo not given), the growth was 5.91% (active) and 52.6% (inactive) with OVCAR-8 ovarian; 24.2% (inactive) and 41.7% (inactive) in the test with OVCAR-5 ovarian; 15.7% (inactive) and 73.9% (inactive) in the test on OVCAR-4 ovarian; 8.38% (active) and 57.4% (inactive) in the test on SK-OV-3 ovarian; 19.1% (inactive) and 52.3% (inactive) with IGROV1 ovarian; 5.57% (active) and 53.7% (inactive) with OVCAR-3 ovarian. The growth was -7.28% (active) and 15.8% (inactive) in the test on HS 578T breast; 9.41% (active) and 83.2% (inactive) with NCI/ADR-RES ovarian; -7.14% (active) and 43.9% (inactive) in the test with T-47D breast; -19.5% (active) and 18.4% (inactive) in the test with BT-549 breast; 12.3% (inactive) and 58.4% (inactive) in the test on MDA-MB-435 melanoma; 5.88% (active) and 32.4% (inactive) with SW-620 colon. Moreover, the growth was 5.53% (active) and 17.9% (inactive) in the test on MCF7 breast; -6.99% (active) and 2.03% (active) with HCT-116 colon; 8.35% (active) and 61.4% (inactive) in the test with HCC-2998 colon; 1.29% (active) and 15.7% (inactive) with KM12 colon.

`COc1ccc2nc(Cl)cc(C)c2c1`: the growth in the test with RPMI-8226 leukemia was 95.6% (inactive) and 109% (inactive); with OVCAR-8 ovarian it was 101% (inactive) and 47.4% (inactive); in the test on OVCAR-5 ovarian, 93.7% (inactive) and 93.4% (inactive); in the test on OVCAR-4 ovarian, 99.2% (inactive) and 91.8% (inactive); in the test with SK-OV-3 ovarian, 107% (inactive) and 124% (inactive); in the test with OVCAR-3 ovarian it was 119% (inactive). Besides, the growth in the test on HS 578T breast is 113% (inactive); in the test with NCI/ADR-RES ovarian, 98.9% (inactive) and 102% (inactive); in the test on T-47D breast, 98.5% (inactive) and 128% (inactive); in the test with MDA-MB-435 melanoma, 93.6% (inactive) and 96.1% (inactive); in the test on SW-620 colon, 102% (inactive) and 122% (inactive); with MCF7 breast, 92.1% (inactive) and 111% (inactive). Besides, the growth in the test on HCT-116 colon is 107% (inactive) and 89.6% (inactive); in the test with HCC-2998 colon, 108% (inactive) and 96.1% (inactive); in the test with KM12 colon, 99.3% (inactive) and 124% (inactive).

Take `Nc1ccccc1SC1CC(=O)N(c2cccc3ccccc23)C1=O` (stereo not given): the growth in the test with RPMI-8226 leukemia is 86.3% (inactive); in the test with OVCAR-8 ovarian, 92.2% (inactive); with OVCAR-4 ovarian it was 93.6% (inactive); with SK-OV-3 ovarian, 88.6% (inactive); in the test with OVCAR-3 ovarian it was 101% (inactive); with HS 578T breast it was 97.9% (inactive). Also, the growth in the test with NCI/ADR-RES ovarian is 96.1% (inactive); with T-47D breast, 90.4% (inactive); in the test on BT-549 breast, 102% (inactive); in the test on MDA-MB-435 melanoma it was 88.7% (inactive); in the test on SW-620 colon it was 94.4% (inactive); in the test on MCF7 breast it was 88.2% (inactive). Besides, the growth with HCT-116 colon is 89.4% (inactive); with HCC-2998 colon, 100% (inactive); in the test on KM12 colon, 101% (inactive).

`O=C(O)c1cc(C(=O)O)cc([N+](=O)[O-])c1`: the growth in the test on RPMI-8226 leukemia was 108% (inactive); in the test on OVCAR-8 ovarian it was 106% (inactive); with OVCAR-5 ovarian it was 105% (inactive); in the test on OVCAR-4 ovarian, 108% (inactive); in the test with IGROV1 ovarian, 108% (inactive); in the test with OVCAR-3 ovarian, 111% (inactive). Besides, the growth in the test on HS 578T breast is 112% (inactive); in the test on NCI/ADR-RES ovarian, 106% (inactive); in the test with BT-549 breast, 102% (inactive); with MDA-MB-435 melanoma it was 99% (inactive); in the test with SW-620 colon, 107% (inactive); with MCF7 breast, 104% (inactive). Also, the growth was 101% (inactive) in the test on HCT-116 colon, 110% (inactive) in the test with HCC-2998 colon and 109% (inactive) in the test with KM12 colon.

Regarding `CCCCCCCCCC(=O)CC(=O)c1c(O)cc(O)cc1O`, in the test with MCF7 breast, the growth was -63.3% [75 µM] (active) and -13.9% [75 µM] (active).

For the compound `NC(Cc1ccc(S(=O)(=O)O)cc1)C(=O)NC(Cc1ccc(S(=O)(=O)O)cc1)C(=O)NC(Cc1ccc(S(=O)(=O)O)cc1)C(=O)NC(Cc1ccc(S(=O)(=O)O)cc1)C(=O)O` (stereo not given), the growth in the test with MCF7 breast is 87.7% [100 µM] (inactive) and 83.5% [100 µM] (inactive).

Take `O=C1NC(N/N=C\c2ccccc2)=N/C1=C/c1ccccc1`: the growth with MCF7 breast is -46% [100 µM] (active) and -100% [100 µM] (active).

For the compound `O=[N+]([O-])c1ccccc1/C=N\Nc1ccccc1`, the growth was 91.1% (inactive) and 89.9% (inactive) with OVCAR-8 ovarian; 91.1% (inactive) and 89.2% (inactive) in the test on OVCAR-5 ovarian; 82.2% (inactive) and 86.3% (inactive) with OVCAR-4 ovarian; 90.6% (inactive) and 93.7% (inactive) in the test on SK-OV-3 ovarian; 74.4% (inactive) and 59.1% (inactive) in the test with IGROV1 ovarian; 94.5% (inactive) and 92.7% (inactive) in the test with OVCAR-3 ovarian. The growth is 90.3% (inactive) and 118% (inactive) in the test with HS 578T breast; 73.3% (inactive) and 75.6% (inactive) in the test on NCI/ADR-RES ovarian; 48.2% (inactive) and 57.9% (inactive) in the test on T-47D breast; 91.1% (inactive) and 97.8% (inactive) in the test with BT-549 breast; 88.8% (inactive) and 83.6% (inactive) in the test on MDA-MB-435 melanoma; 95% (inactive) and 93.3% (inactive) in the test on SW-620 colon. The growth is 66.3% (inactive) and 69.4% (inactive) in the test on MCF7 breast; 79.2% (inactive) and 84.5% (inactive) in the test with HCT-116 colon; 88.6% (inactive) and 91.5% (inactive) with HCC-2998 colon; 40.6% (inactive) and 36.1% (inactive) in the test with KM12 colon.

Take `Cc1ccc(OCC2OC(n3cnc4c(Cl)nc(Cl)nc43)CC2Oc2ccc(C)cc2)cc1` (stereo not given): the growth in the test with MCF7 breast was -91.5% [100 µM] (active) and -93.1% [100 µM] (active).

Regarding `COC(=O)/C=C\C(C#N)(C#N)N=Cc1ccsc1`, the growth with MCF7 breast was -73.8% [100 µM] (active) and -39.1% [100 µM] (active).

Turning to `CCC(c1ccc(N(C)C)cc1)C1NC(=S)NC1=O` (stereo not given), in the test on MCF7 breast, the growth was 37.9% [100 µM] (inactive) and 10.5% [100 µM] (inactive).

Regarding `COc1cc([C@H]2OC[C@H]3[C@@H]2CO[C@@H]3c2cc(OC)c3c(c2)OCO3)cc(OC)c1OC`, in the test on MCF7 breast, the growth was 18.5% [100 µM] (inactive) and 2.61% [100 µM] (active).

For `COc1ccc(-c2nc3ccccc3c(=S)n2OC(C)=O)cc1`, the growth with MCF7 breast is 8.58% [25 µM] (active) and -23% [25 µM] (active).

For `C=C1CC2(C)CCC(OC(=O)C3(C)OC3C)C(C)(OC(C)=O)C2CC1=C(C)C` (stereo not given), in the test with MCF7 breast, the growth is 67% [100 µM] (inactive) and 8.58% [100 µM] (active).
